A number with no mark means an inactive call.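 Rule for the calls: active = MAPPIT score above the 99th percentile of random reference set scores in the same batch; inactive = at or below it.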
Legend:
Assay in all cases: MAPPIT interaction score (arbitrary units); higher = stronger binary interaction signal, active = hit call of the paper
CG5662 = settings: MAPPIT configuration: N-N; pair source set: screen_2
CG6683 = settings: MAPPIT configuration: N-N; pair source set: Lit-BS-16
CG8654 = settings: MAPPIT configuration: N-N; pair source set: DPIM
vih = settings: MAPPIT configuration: N-N; pair source set: Curagen_low_conf
CG5174 = settings: MAPPIT configuration: N-N; pair source set: Curagen_high_conf
CG6712 = settings: MAPPIT configuration: N-N; pair source set: DPIM
CG5708 = settings: MAPPIT configuration: N-C; pair source set: screen_4
Polr3F = settings: MAPPIT configuration: N-C; pair source set: screen_3
hale = settings: MAPPIT configuration: N-N; pair source set: screen_1
pasi2 = settings: MAPPIT configuration: N-N; pair source set: Lit-BS-16
CG5883 = settings: MAPPIT configuration: N-N; pair source set: RRS
CG6933 = settings: MAPPIT configuration: N-N; pair source set: Lit-BS-16
CG6664 = settings: MAPPIT configuration: N-N; pair source set: DPIM
CG5854 = settings: MAPPIT configuration: N-N; pair source set: Curagen_high_conf
Zip88E = settings: MAPPIT configuration: N-N; pair source set: Lit-BS-16
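Note: HEK293T cells with Epo stimulation, STAT-responsive firefly luciferase reporter, fold induction versus unstimulated cells divided by the larger fold induction of two negative controls lacking either bait or prey.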

B1: CG9393 (protein)
chain: MEMQLGAMLYVYKGEYGLPSIDFECLRALCLLRFTRCPMDVQTSSNPLRSGAGKLPYLQIGNQKFAGYRQIKRVLDLEGYPIDAHLSTKQKHLSTAYANWVFTNLHAYYHYFLFGEPHNFDTTTRGLYAKRTPFPFNFYYPSSYQREACDVVQVMAGFDVNDKLDKHEGDYLVVNAKKVVNLLSRKLGRKVWFFGDTYSEFDAIVYSYLAIIFKIALPNNPLQNHIKGCQNLVNFINRITKDIFRIEGYSSVKLTKTPSGTEASLTASERKFLDSELNTKIVAGVGAVLAMGAFAAWRGIYNQLTTRSSTDYDGIDYEDDEMEEGLD
For B1, the MAPPIT interaction score (CG5662) was 4.82 (active).

B2: Fer1HCH (protein)
chain: MVKLIASLLLLAVVAQAYGDFKCSLAVPEITKDWVDMKDACIKGMRNQIQEEINASYQYLAMGAYFSRDTVNRPGFAEHFFKAAKEEREHGSKLVEYLSMRGQLTEGVSDLINVPTVAKQEWTDGAAALSDALDLEIKVTKSIRKLIQTCENKPYNHYHLVDYLTGVYLEEQLHGQRELAGKLTTLKKMMDTNGELGEFLFDKTL
For B2, the MAPPIT interaction score (CG6683) was -0.52, the MAPPIT interaction score (CG8654) was 0.0556 and the MAPPIT interaction score (vih) was -0.155.

B3: rad50 (protein)
chain: MSSIESLSIQGIRSFGTYADDLQSIKFSSPVTLILGENGCGKTTVVECLKYALTGECPPGSDRGKSFVHDPKIFGLNEVLAQIKMQVRDRRGAQVSICRTMKVSKKRNKMSFETMDSTINFLTGAGQSKREKQDSLSGRSVDIDVAISDFMGVSKAIINNVLFCHQEDSSWPLDESKKLKEKFDAIFGITEYNKALDKIIKLRKEAMEELKIKEANIKHVAYLKQEMEVKTLNLQKAQRKCDAIKAQCSECEEEMKPIEARLVEIRNVEFEIGKYQAQKVEMDTKHKNCKDQISTLTLKIKKPFRGTLDELDQEISNFDQRMLEMRQKRTEVEGDLSQIKRSSVAEQEKLGTQDRKHCLAKQRHQSELACRAQLLKRVKEFCRELHIPIDCDLVEQPEKMGEVLRDIEAMIITKHCEITEIVEQNEKADRSRQVKIDELRIELTKSEQSVTAQEKQRESSKRESETLGVEIKKIETSMQDLKKLEKEINEVNELYESATKNIDQQAIKDAIARKKASIAENQIQFKKLDEQLTFLGSMAKLVAECSLKQKELDKKNQEVHRVRSRHSDHFGKLFKEPITCNYRRSMQVVYEKLRREIQELNEKANTQKLKEQSYEIKRKNLISDISRMEKELKDSEELIYQKCRSTPYDDLLERSKTTISKLQFDHGALKSSEALYKKYIQKMDEEPSCPLCHHNMTSDEACDLTSELTDEIQKLPDNITRAEKALKAEQIKYENLLQLKPTILKVKELKDSLPQKKEELKKVEELLGDSVSEYETLIALIGEPTHNMELANSMMGDMSLLDEALKDSARLTKDLDLQKGQLPASYDSSVSMDDLQAEKSKVSKELETERKELESAQNAVQQQMDALNRLREKKNSLKDRQIHLREGLQSLPQLKERLEKLNSFLTTVASEISELKAKIQPLKLNLRAAIEEKERLKKSESEKLAQLNSKYNSYKSTDHDIQRLNKEAEDYAKLDLRNEIKKLDEIIMASKDKLRKLEAEISLKTDELETIKTECSNQQTVERDLKDNRELKQLEDKEAKLRESCQVLDKQLGNLDFHSVSKEKVNLTKQRDKATVRKGELLGQLGEIHSQVNKLQREIDEPRFKESLKNFRKANYEIEVTRLCIEDLGQYRLALEWALIQFHSEKMEMINRLIREYWRKIYRGNDIDYIQVKTDEVSSDASADRRKTYNYRVVQSKNYSEIEMRGRCSAGQRVLASLIIRLALAETFSSNCGVLALDEPTTNLDRANINSLCEALNCIVEERQSQSNFMLIIITHDENFVSSLGKITSYHRVFRNEECKSVIRRVEAGPSKKALIDQ
B3 was tested, and the MAPPIT interaction score (CG5174) was 0.0423.

B4: Vha55 (protein)
chain: MNAQQAQREHVLAVSRDFISQPRLTYKTVSGVNGPLVILDEVKFPKFAEIVQLRLADGTVRSGQVLEVSGSKAVVQVFEGTSGIDAKNTLCEFTGDILRTPVSEDMLGRVFNGSGKPIDKGPPILAEDFLDIQGQPINPWSRIYPEEMIQTGISAIDVMNSIARGQKIPIFSAAGLPHNEIAAQICRQAGLVKLPGKSVLDDHTDNFAIVFAAMGVNMETARFFKQDFEENGSMENVCLFLNLANDPTIERIITPRLALTAAEFLAYQCEKHVLVILTDMSSYAEALREVSAAREEVPGRRGFPGYMYTDLATIYERAGRVEGRNGSITQIPILTMPNDDITHPIPDLTGYITEGQIYVDRQLHNRQIYPPVNVLPSLSRLMKSAIGEGMTRKDHSDVSNQLYACYAIGKDVQAMKAVVGEEALTPDDLLYLEFLTKFEKNFISQGNYENRTVFESLDIGWQLLRIFPKEMLKRIPASILAEFYPRDSRH
Work on B4 yielded an MAPPIT interaction score (CG6712) of -0.225.

B5: H2.0 (protein)
chain: MLLHESAASMEQSMPENLSTHMYGECEVNPTLAKCPDPVNVDHELPTKESCASTTIVSTSPTSATSTTKVKLSFSVDRLLGSEPEESHRQSSSSPSTKSCCDGSILACCSFPHCFSQANAESRRFGHATLPPTFTPTSSHTYPFVGLDKLFPGPYMDYKSVLRPTPIRAAEHAAPTYPTLATNALLRFHQHQKQQHQQHHHHQHHPKHLHQQHKPPPHNSTTASALLAPLHSLTSLQLTQQQQRFLGKTPQQLLDIAPTSPAAAAAATSQNGAHGHGGGNGQGNASAGSNGKRKRSWSRAVFSNLQRKGLEIQFQQQKYITKPDRRKLAARLNLTDAQVKVWFQNRRMKWRHTRENLKSGQEKQPSAVPESGGVFKTSTPSGDGTPQEALDYSSDSCSSVDLSEQADEDDNIEINVVE
B5 gave an MAPPIT interaction score (CG5708) of 2.81, an MAPPIT interaction score (Polr3F) of 2.33 and an MAPPIT interaction score (hale) of 0.405. For the same binder, the MAPPIT interaction score (pasi2) was 2.43.

B6: mRpL39 (protein)
chain: MSAATKLHKTSWCALRQLQQYRTKANFSGSSASLAKRNDLFNQEQRRQRDAVGRIDKIEVRYLGLPEDVTLVMNGNISTPFNCAQHLSEGHCKRSALALIDGSVPWDMHRPLQESCTLQLLNFHVSEPHVVNKAFWRTCSFMLGAALNRAFKPEANLQLHSFPGPNIKSGSFVHDIVLQTQNWEPGKEEMRALSAEMVKLAAQDLRIERLDVQQDLAQEMFKDSKYKSEQLPSISQQTNGRVTLYRLGDHIDISRGPMVASTSFLGKCVISAAHKVAEEGPSGAFYRIQGVALPSGFQLNHVAFGVLEERSKKPSPARLPNEPFEEQQQLQLS
With B6 the MAPPIT interaction score (CG5883) was -0.604.

B7: Inx7 (protein)
chain: MLNTFSSVRQYLKFDLTRVVIDNIVFKLHYRWTFVILLVATLLITSRQYIGEHIQCLSDGVVSPVINTFCFFTPTFTVVRDQNQTAYRPGSEPPGIGAFDPEKDTIKRHAYYQWVPFVLFFQALCFYIPHALWKSWEGGRIKALVFGLRMVGLTRYLKNDSLRIGKLNIPSMAEAEERVKDIRRTMIDRMRLNQSWGAHLVFAEVLNLINLLLQITWTNRFLGGQFLTLGPHALKNRWSDELSVLDLVFPKITKCKFHKFGDSGSIQMHDALCVMALNIMNEKIYIILWFWYAFLLIVTVLGLLWRILTLCFYRNVTFTRWSLYWAKPGQLDENELLAVIDKCNFSNWMFLFFLRSNLSEFLFKKVIYHLASEFPNPDHDNDVNAYREAPPTPAKNRYPELSGLDTIDSPLLHLRRNGSPSAGGAQGPSTSDMAKLPV
With B7 the MAPPIT interaction score (CG6933) was -0.387.

B8: frj (protein)
chain: MSIDDVIYVICLLGCIGAGSYVKKIADEGQRKLVSTGLGVLVVVIVSGLHSLHCFVSLALGTAAVLLVHPSKGHLVTFAVMFGYLVFFRIFDFYFGIPGHTNMIQMILTLKVSGIAFEKTAAWKRLQAHDEQKKNDQRDVHQESPIEITDYDVELQSLSAAEILHYSFNYIGVLTGPYYRYRTYRDYFEMPFKTYAPTVEATLEKLKYAVFYCALYLATNYMWPLDYALSDEFFNDRSFVYRLLYVWPTFFTFRARIYTGLTLSECVCTMAGFGAYPDESDPNNGEGPRKRYQHLKRDADKHTYNFTTIVNTRVLEVERCWTFREGMKHWNVCVQYWLAVNVYKLFPSKKYRTGATLLCSAYWHGFRPGHYFCIMGAPFYVSLEDMWDKLVRKSATGTSRRVIDVIFWIFKWFAFSYLGEAFLLSSFGNIWRFYSSVYHIGYISWAAMTALGFYLTSQRKAAERRKKRAAEKAAGGDGIAAAIEKEKAQ
Work on B8 yielded an MAPPIT interaction score (CG6933) of 0.0283.

B9: Cbp80 (protein)
chain: MSRRRAHDTEDEGYDHRRNKRRRVSENQEIEDRLESLILRVGERSTSSVESNLEGLVSVLEADLGTFRLKILRILSDCAVRMPEKCTVYTTLVGLLNAKNYKFGGEFVDHMVKTFKESLKMCRWDAARYSLRFLADLVNCHVISATSLLQLLDTMIDVSNEDTVPQVRRDWFVFAVLSTLPWVGRDLYEKKESALESLLLRIEVYLNKRSKKHHNALRVWSSDAPHPQEEYLDCLWAQIRKLRQDNWAEKHIPRPYLVFDSILCEALQHNLPTIVPPPHHDNFEYPMPWVVYRMFDYTDCPDGPNLPGAHSIERFLIEEHLHHIIETYHHERKDCAAQLLSFPYKHKIPLEYCIVEVVFAELFHMPTPRYLDICYGSILIELCKLQPATLPQVLAQATEILFMRIDSMNTSCFDRFVNWFSYHLSNFKFTWSWDEWDSCLLLDGEHPRPKFIQEVLQKCLRLSYHQRITEMMPTTYAKLIPLTPVPNYKYANEEAANLPGTTVAHQLVVAIRQKCTPEEVVNILKDIPNSGYSGEEMSDGSFNALKIDVFVQTLLNLGSKSFSHSFAAISKFHSVFRALAETEEAQICILHNIFELWSSHQQMMVVLIDKLLKLQIVDCSAVATWIFSKEMTGEFTKLYLWEILHLTIKKMNKHVIKLNTELSEAKEKLAKADSSSSDSEDDSSHKRKKPITHADKPSEEVVERMEEKLEAANVNQKRLFLIVFQRFIMILSEHLLRSDTDGRDPDTDWYRWTIGRLQQVFLMHHEQVQKYSSTLETLLFTSDLDTHILEVFQQFVALRA
In the case of B9, the MAPPIT interaction score (CG6664) is reported as -0.12.

B10: pip (protein)
chain: MSLNAERSYKMKLRDVENAFKYRRIPYPKRSVELIALLAISCTFFLFMHTNKLNSRLKEMEVKLQPSEFSALGLTGNHISGHDAGKHDDINTLHGTYQYLKSTGQKVGYNVHDRRSSEEQLRTPTAHGHHHDHHSHHHHMHQQEKIDGHKHKASHDKQLAVPDNKHKEDEVHYEDDEDEVEENDDDLANDVGTTDSEGFNFKADLLNNTKYAEVDFVFFNRVPKVGSQSLMELMARLGKINGFTHARNKGSAHETIVMNKQRQNDLIADLLTRPKPHIYSQHIAYINFTRFHLPKPIYINLIRDPIDRIISWHYYIRAPWYYRDMQAKLGENAIPMPSEEFMNLDLDTCVRNHDPHCTFTQMQIKNPVGDHRRQTLFFCGMNQKLCMPFNSEAAMQKAKRTVETEYAVVGTWEDTNITLSVLEAYIPRYFRNAKVAYYLGKDRLSRVNRNNVTRIVSDETRLILRKNLTNEIEFYEFCKQRLYLQYAALSHGKRFGEDDYLLVPEQQNEYNEDY
B10 showed an MAPPIT interaction score (CG5854) of -0.136 and an MAPPIT interaction score (Zip88E) of 0.425.
